Bioassay records from PubChem BioAssay.
TDP1 cell CPT: qHTS for Inhibitors of human tyrosyl-DNA phosphodiesterase 1 (TDP1): qHTS in cells in presence of CPT; chicken DT40 Tdp1-/-;hTDP1 cells + 20 nM CPT, ATP luminescence, 48 h; hit rate 12% among 420,000; Potency, µM (series often up to 46.2 µM), actives largely listed as inhibitors; also: nearly all actives have a fitted effect of over 55% in size
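Chicken DT40 Tdp1-/- cells complemented with human TDP1, 400 cells/well, exposed to compounds plus 20 nM camptothecin for at least 48 h at 37 C; viability read as ATP content by CellTiter-Glo luminescence.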
KB-3-1 cytotox: qHTS assay for MDR1-selective chemotherapeutics: Primary screen using the parental adenocarcinoma cell KB-3-1. Potency, µM (highest dose often 46.1 µM), hits mostly cytotoxic. hit rate 1.4% among 400,000. AID 1347075, 2019. KB-3-1 viability, CellTiter-Glo ATP luminescence, 72 h; also: nearly all actives have a fitted effect of over 60% in size
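Parental KB-3-1 adenocarcinoma cells in phenol-red-free DMEM with 10% FBS were pin-treated with compounds at several concentrations, incubated 72 h at 37 °C, and viability read by CellTiter-Glo luminescence; concentration-effect curves were fitted after normalization.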
HT1080-NT tox: qHTS for induction of synthetic lethality in tumor cells producing 2HG: qHTS for the HT-1080-NT fibrosarcoma cell line | HT-1080-NT fibrosarcoma viability, CellTiter-Glo ATP luminescence, 48 h | Potency, µM (top dose mostly 46.1 µM), hits mostly cytotoxic | hit rate 1.6% among 360,000;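 also: NT is the 2HG producing partner of a matched IDH1 knockdown line; nearly all actives have a fitted effect of over 55% in size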
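Viability by CellTiter-Glo luminescence after 48 h compound exposure at 37C of HT-1080-NT cells (750/well, RPMI, 5% FBS). % activity scaled between DMSO wells and medium-only wells, then curve-fitted and categorized by curve class.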
DT40 TDP1 no CPT: qHTS for Inhibitors of human tyrosyl-DNA phosphodiesterase 1 (TDP1): qHTS in cells in absence of CPT; DT40 Tdp1-/- hTDP1 cells, no CPT, ATP luminescence, 48 h; Potency, µM (titrated, usually from 46.2 µM), actives largely listed as inhibitors; hit rate 15% among 420,000; also: nearly all actives have a fitted effect of over 55% in size
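Seeded 400 DT40-hTDP1 cells/well (vehicle DMSO, no 20 nM CPT); pinned compounds; ≥48 hr at 37 °C; CellTiter-Glo luminescence as viability measure.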
HT1080 IDH1KD tx: qHTS for induction of synthetic lethality in tumor cells producing 2HG: qHTS for the HT-1080-IDH1KD cell line | HT-1080 IDH1 knockdown viability, ATP luminescence, 48 h | hit rate 2% among 360,000 | Potency, µM (highest dose often 46.1 µM), usual class: cytotoxic
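Using the IDH1-knockdown HT-1080 line run in the same batch and compound series as the NT line, viability after 48 h at 37 °C was determined by CellTiter-Glo luminescence and expressed as % activity.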
KB-V1 cytotox: qHTS assay for MDR1-selective chemotherapeutics: Primary screen using the drug-selected MDR subline cells KB-V1; KB-V1 MDR cells viability, CellTiter-Glo, 72 h; Potency, µM (titrated, usually from 46.1 µM), actives largely listed as cytotoxic; hit rate 3.4% among 400,000; AID 1347076, 2019; also: nearly all actives have a fitted effect of over 60% in size
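Luminescent ATP read-out (CellTiter-Glo, 10 min) measures survival of drug-selected KB-V1 MDR cells after 72 h, 37 degrees C compound exposure. Medium: phenol-red-free DMEM, 10% FBS. Values from fitted concentration-response curves.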
Hits are given with their value; i = inactive; ? = inconclusive; nt = no result shown; [ ] = dose if it differs, or a comment. Compounds with a hit are over-represented: about 19% of the library has one in this group of screens. Calls follow the shape of the dose curve; as a rule, active = well fitted curve in the direction sought with a large enough effect; inconclusive = small, poorly fitted or top-dose-only effect, or another doubt; inactive = no such curve, though single readings can be large; an effect the other way counts as inactive or inconclusive.

SMILES	TDP1 cell CPT	KB-3-1 cytotox	HT1080-NT tox	DT40 TDP1 no CPT	HT1080 IDH1KD tx	KB-V1 cytotox
COc1ccc(NC(=O)COC(=O)C2CCC(C(C)(C)C)CC2)c([N+](=O)[O-])c1 (stereo not drawn)	?	i	i	?	i	i
COc1ccccc1NC(=O)CN1CCN(c2ccc(F)cc2)CC1	?	i	i	?	i	i
N#C/C(=C/c1ccc(N2CCOCC2)o1)C(=O)NC1CCCCC1	?	?	i	?	i	i
O=c1ccc(S(=O)(=O)N2CCCC2)cn1Cc1ccc(Cl)cc1Cl	21µM	?	i	12µM	i	i
COc1cccc(NC(=O)/C(C#N)=C/c2c(C)n(Cc3ccc(Cl)cc3)c3ccccc23)c1	i	i	nt	?	nt	i
Cn1nc(CC(=O)NC2CCCCCCCCCCC2)c2ccccc2c1=O	18.4µM	?	i	18.4µM	i	i
COc1cc(/C=N/Nc2nc(Nc3ccccc3)nc(-n3nc(C)cc3C)n2)cc(OC)c1OC	23µM	?	?	18µM	15µM	7.3µM
O=C(Cc1ccc(Cl)cc1)NN1C(=O)c2ccccc2C1=O	?	i	i	i	i	i
COC(=O)c1ccc(NC(=O)C(=O)N2CCN(C(=S)Nc3cccc(OC)c3)CC2)cc1	i	i	i	?	i	18µM
CC(=O)c1ccc(OCCCC(=O)Nc2cc(S(=O)(=O)N3CCCCC3)ccc2C)cc1	?	i	i	23µM	i	i
Nc1ncnc2c1ncn2COC(CO)CO	0.32µM	i	nt	0.71µM	nt	i
CCc1c(C)nc2ncnn2c1N1CCCC(C(=O)NCc2ccco2)C1 (stereo not drawn)	?	?	i	?	i	i
CC(=O)C1CCC2C3CC(C)=C4CC(O)CCC4(C)C3CCC12C (stereo not drawn)	i	?	?	21µM	?	i
CCOC(=O)C(C)n1nc(C)c2sc3ccccc3c2c1=O (stereo not drawn)	?	i	i	?	i	21µM
Cc1nnc(C)n1/N=C/c1c(O)ccc2ccccc12	i	i	i	i	i	?
O=C(NCc1cccnc1)c1cnn(-c2ncc3c(n2)-c2ccccc2CCC3)c1C1CC1	i[9.04 µM]	nt	nt	?	nt	nt
Cc1ccccc1SCC(=O)OCC(=O)NCc1ccccc1	i	i	i	i	i	i
O=C(CSc1c2c(nc3ccc(Cl)cc13)CCCC2)N1CCN(c2cccc(Cl)c2)CC1	16.4µM	nt	nt	?	nt	nt
CCOC(=O)C(=CNc1cc(Cl)c(-c2ccco2)c(Cl)c1)C(=O)OCC	18µM	i	?	12µM	i	i
CN(Cc1nc2ccccc2c(=O)[nH]1)c1ccccc1	?	i	i	i	i	?
CCOC(=O)C1(Cc2ccccc2)C(=O)Nc2ccccc21 (stereo not drawn)	i	i	i	i	i	i
COc1cc(/C=C/C(=O)OCC(=O)NC(=O)NC23CC4CC(CC(C4)C2)C3)ccc1OCC#N	?	i	i	20.6µM	i	i
COc1ccc(-c2nc(SC(CC(=O)NCCN3CCOCC3)c3cccs3)n[nH]2)cc1 (stereo not drawn)	i	i	i	i	i	i
COc1cc2c(NC3CCN(C(C)C)CC3)nc(N3CCCN(C)CC3)nc2cc1OCCOCCN1CCCC1	10µM	12µM	nt	14µM	nt	i
O=S(=O)(Nc1ccc(-c2ccc(N3CCCC3)nn2)cc1)c1ccc(Cl)cc1	14.6µM	i	nt	?	nt	i
SMILES	TDP1 cell CPT	KB-3-1 cytotox	HT1080-NT tox	DT40 TDP1 no CPT	HT1080 IDH1KD tx	KB-V1 cytotox
COc1ccc(C)cc1NC(=O)CN1CCN(S(=O)(=O)c2ccc(C(C)C)cc2)CC1	?	i	i	16.4µM	i	?
CN(C)c1ccc(/C=C2\C(Cl)=Cc3ccccc32)cc1	?	i	nt	?	nt	i
COc1cc(/C=N/NC(=O)COc2c(C)cc([N+](=O)[O-])cc2C)ccc1OC(=O)c1ccccc1	13µM	i	?	21µM	18µM	i
CCN(CC)C(=O)[C@H]1CC(CC(=O)NCc2ccco2)C(=O)N2CCc3c([nH]c4ccc(OC)cc34)[C@]12C (stereo partly drawn)	i	i	i	i	i	i
COc1ccc(Cn2ccc3nc(C)c(C(=O)Nc4cc(C)cc(C)c4)cc3c2=O)cc1	?	i	nt	?	nt	i
C#CCOCCOCCOCCNc1nc(N2CCN(C(=O)CCCCCCCCCCNC(=O)[C@H](CCCCN)n3cc(C)nn3)CC2)nc(N2CCN(C(=O)CCCCCCCCCCNC(=O)[C@H](CCCN=C(N)N)n3cc(C[C@@H](C)CC)nn3)CC2)n1	23.1µM	?	?	11.6µM	?	?
CCOc1ccccc1C(=O)N1CC(=O)Nc2ccc(C)cc2C1c1ccccc1 (stereo not drawn)	?	i	nt	23µM	nt	i
O=C(CC1C(=O)NCCN1Cc1ccc(-c2ccccc2)cc1)NC1CCC1 (stereo not drawn)	i	i	i	15µM	i	i
CCc1nc(SCC(=O)Nc2cc(C)ccc2OC)c2c(C)c(C)sc2n1	i	?	i	15µM	i	?
Cc1ccc2nc(-c3ccc(-c4ccccn4)s3)cn2c1	i	i	i	?	i	i
COc1ccccc1OCc1ccc(C(=O)Nc2cc(OC)c(OC)c(OC)c2)o1	?	i	i	?	i	i
CNC(=S)NCCc1c[nH]c2ccc(OC)cc12	i	i	i	i	i	i
Cc1ccc(S(=O)(=O)NC(=O)C2(C)CCN2C(=O)CC2CCCCC2)nc1 (stereo not drawn)	i	i	i	i	i	i
COc1cc(OC)c(C(=O)Nc2ccc3ccccc3c2)cc1OC	?	i	i	?	i	i
CC1CCc2c(C(=O)NCc3ccco3)csc2C1 (stereo not drawn)	?	i	i	15µM	i	i
CN1c2cccc3cccc(c23)N(C)C1c1cccs1	i	i	i	i	i	i
CC(C)N(Cc1ccccc1)C(=O)C1CCN(c2ncnc3c2nc2n3CCCCC2)CC1	?	i	i	18µM	i	i
CC(NS(=O)(=O)c1ccc2ccccc2c1)c1ccccn1 (stereo not drawn)	i	i	i	i	i	i
Cc1ccc2nc(-c3ccc(O)c(O)c3)cn2c1	?	?	i	21µM	?	i
CN(C)/N=N/c1nc[nH]c1C(N)=O	i	nt	nt	i	nt	nt
Cc1ccc(C)c(-c2nnc(NC(=O)COc3ccccc3)o2)c1	?	i	i	?	i	i
O=S(=O)(NC(=S)NC1CCCCC1)c1ccc(Br)cc1	i	i	i	?	i	i
CC(C)CNC(=O)COC(=O)c1c2c(nc3ccccc13)/C(=C\c1cccs1)CC2	?	i	i	21µM	?	?
CCN(Cc1ccncc1)Cc1nc(-c2ccc(C(=O)OC)cc2)no1	?	?	i	21µM	i	i
